Source: PubChem
This is a sample that favours compounds with a hit; in the whole collection about 5.5% have one here.
CtBP-E1A blk: qHTS Assay for Inhibitors of the CtBP/E1A Interaction; CtBP / adenovirus E1A interaction (AlphaScreen); AlphaScreen GST-E1A/His-CtBP binding, 1536-well; hits give low values; activity change, % (test concentration not listed); 340,000 compounds, 0.49% hits; in the data active means activity change below about -65%; inconclusive means mostly about -30% to -63%; further: on the % scale 0 is the no-effect control and ±100 the full control effect
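Homogeneous bead-based format: GST-tagged E1A captured on glutathione donor beads, His-tagged CtBP on nickel acceptor beads; compounds precede bead addition by 2 h at 37 °C.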
CBFb RUNX1 block: qHTS Assay for Compounds Blocking the Interaction Between CBF-beta and RUNX1 for the Treatment of Acute Myeloid Leukemia; Potency, µM (highest dose often 59.8 µM), for the others: at the top dose activity, negative = inhibition, most hits filed as inhibitors; Runt-related transcription factor 1 (Homo sapiens) + Core-binding factor subunit beta …; AlphaScreen CBFb-His/RUNX1-biotin binding, biochemical; 230,000 tested, under 10 active; AID 1477, 2009; further: % of control where 0% means no effect
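CBFb-His/RUNX1-biotin, 30 nM each, preincubated 20 min RT; compound 15 min RT; Ni + streptavidin beads 50 ng each, 90 min RT; AlphaScreen read.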
Six1-Eya2 inh: qHTS Assay for Inhibitors of the Six1/Eya2 Interaction; Homeobox protein SIX1 (Homo sapiens) + Protein phosphatase EYA2 (Homo sapiens), …; AlphaScreen GST-Six1/His-Eya2 binding, biochemical; hits give low values; activity change, % (no concentration beside the values); 360,000 compounds, 0.56% hits; AID 651725, 2012; in the data active means activity change below about -65%; inconclusive means mostly about -30% to -63%; further: on the % scale 0 is the no-effect control and ±100 the full control effect
Target sequence (O00167 whole entry, looked up): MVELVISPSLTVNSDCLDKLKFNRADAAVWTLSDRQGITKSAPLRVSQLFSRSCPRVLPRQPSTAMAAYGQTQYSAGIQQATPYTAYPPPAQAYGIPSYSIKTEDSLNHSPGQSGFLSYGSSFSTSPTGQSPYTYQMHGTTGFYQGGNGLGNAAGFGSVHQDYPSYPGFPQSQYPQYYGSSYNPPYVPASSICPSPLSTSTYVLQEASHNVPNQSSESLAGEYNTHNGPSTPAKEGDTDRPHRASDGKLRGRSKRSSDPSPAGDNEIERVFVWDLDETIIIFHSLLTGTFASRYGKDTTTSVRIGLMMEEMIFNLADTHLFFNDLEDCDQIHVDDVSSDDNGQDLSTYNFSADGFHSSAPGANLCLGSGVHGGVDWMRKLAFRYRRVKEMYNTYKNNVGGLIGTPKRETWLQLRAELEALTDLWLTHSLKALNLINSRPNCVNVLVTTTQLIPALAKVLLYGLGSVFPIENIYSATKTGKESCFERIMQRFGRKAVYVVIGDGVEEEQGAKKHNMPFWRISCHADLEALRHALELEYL
Target sequence (Q15475 whole entry, looked up): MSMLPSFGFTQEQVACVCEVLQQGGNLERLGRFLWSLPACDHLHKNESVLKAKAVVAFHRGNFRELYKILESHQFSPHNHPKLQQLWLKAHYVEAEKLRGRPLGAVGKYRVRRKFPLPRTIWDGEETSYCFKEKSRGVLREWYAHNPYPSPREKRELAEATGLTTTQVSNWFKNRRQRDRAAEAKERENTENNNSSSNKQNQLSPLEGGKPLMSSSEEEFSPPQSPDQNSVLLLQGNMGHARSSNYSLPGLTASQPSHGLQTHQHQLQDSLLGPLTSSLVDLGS
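Homogeneous AlphaScreen proximity assay pairing GST-Six1 with His-tagged Eya2 (added as 5X mix: 250 nM and 500 nM) in 50 mM Tris pH 8.0, 300 mM NaCl, 1 mM TCEP. Glutathione donor and nickel acceptor beads; 1 h, 37 °C, dark.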
MBNL1 CUG block: qHTS Assay for Inhibitors of MBNL1-poly(CUG) RNA binding. Muscleblind-like protein 1 (Homo sapiens), Q9NR56. TR-FRET MBNL1-His/biotin-(CUG)12 binding, 665/545 ratio. Potency, µM (doses to about 57.5 µM), inactives show top-dose activity change, negative = inhibition, usual class: inhibitors. 280,000 compounds, 0.036% hits. AID 2675, 2010; active means well fitted inhibition curve with a large enough effect in the signal ratio, with a control signal flat, not every such curve was filed as active; inconclusive means small, poorly fitted or top-dose-only effect, or effect the other way, or a change in a side signal; inactive means no such curve, though single readings can be large or run the other way; the % refers to the signal ratio; further: potency means the concentration at half of the fitted maximal effect; on the % scale 0 is the no-effect control and ±100 the full control effect
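Compound titration spanned 92 nM–58 uM against the MBNL1-His/biotin-(CUG)12 complex. After 60 min at room temperature with 5 nM streptavidin-XL665 and 0.055 ng/ul terbium anti-His, ratiometric 665/545 nm emission (Ex 340 nm) normalized to controls.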
RORgamma inh: qHTS for inhibitors of ROR gamma transcriptional activity; Drosophila S2 Gal4-RORgamma UAS-luciferase reporter, 20 h; AID 2551, 2010; Potency, µM (doses to about 53.6 µM), for inactives: top-dose activity change, negative = inhibition, hits mostly inhibitors; Nuclear receptor ROR-gamma (Mus musculus), P51450; 310,000 compounds, 5.4% hits; further: potency means the concentration at half of the fitted maximal effect; on the % scale 0 is the no-effect control and ±100 the full control effect; nearly all actives have a fitted effect of over 60% in size
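In this cell-based reporter format, copper sulfate (700 uM final) drives Gal4–ROR gamma fusion expression from a metallothionein promoter in Drosophila Schneider cells; compounds preincubated 1 hr, reporter read after 20 hr at ambient temperature.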
VP16 counter: VP16 counterscreen qHTS for inhibitors of ROR gamma transcriptional activity; Potency, µM (top dose mostly 53.6 µM), inactives show top-dose activity, negative = inhibition, most hits filed as inhibitors; Drosophila S2 Gal4-VP16 UAS-luciferase, luminescence, 20 h; AID 2546, 2010; 310,000 compounds, 3.5% hits;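 further: Gal4-VP16 expression switched on by copper sulfate through the metallothionein promoter; potency means the concentration at half of the fitted maximal effect; on the % scale 0 is the no-effect control and ±100 the full control effect; nearly all actives have a fitted effect of over 50% in size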
Numbers without * were called inactive. Unless noted, the call rests on the fitted dose curve; in most records, active means well fitted curve in the direction sought with a large enough effect; inconclusive means small, poorly fitted or top-dose-only effect, or another doubt; inactive means no such curve, though single readings can be large; an effect the other way counts as inactive or inconclusive.

Results for CCC(C)c1ccc(NC(=S)NCc2cccs2)cc1 (configuration not stated) ?
CtBP-E1A blk: -2; CBFb RUNX1 block: 3%; Six1-Eya2 inh: -6; MBNL1 CUG block: -13%; RORgamma inh: 7.1µM*; VP16 counter: 11µM*

How did COc1cc(C(=O)NCC(=O)OCC(=O)Nc2nnc(-c3ccccc3)o2)cc(OC)c1OC do in these assays?
CtBP-E1A blk: -2; Six1-Eya2 inh: -14

What do the screens show for `Oc1[nH]c2ccc(Br)cc2c1N=NC(=S)N1CCOCC1`?
CtBP-E1A blk: inconclusive; Six1-Eya2 inh: -78*; RORgamma inh: 1.6µM*; VP16 counter: 1.6µM*

Results for CCc1ccc(C(=O)CN(C#N)c2nc(C)cc(C)n2)cc1 ?
CtBP-E1A blk: 0; CBFb RUNX1 block: -2%; Six1-Eya2 inh: -4; MBNL1 CUG block: 12%; RORgamma inh: 11µM*; VP16 counter: -25%

What do the screens show for `COc1ccc(CN2C[C@H]3CON(C)[C@H]3C[C@H]2c2ccc(-c3ccccc3)cc2)cc1`?
CtBP-E1A blk: inconclusive; Six1-Eya2 inh: -10

How did O=C(Nc1ccc(Cl)cc1)C1Cc2c(-c3ccccc3Oc3ccccc3)ccnc2O1 (configuration not stated) do in these assays?
CtBP-E1A blk: 15; Six1-Eya2 inh: 4

Results for Cc1cc(SCC(=O)O)nc2ccccc12 ?
CtBP-E1A blk: 6; CBFb RUNX1 block: 6%; Six1-Eya2 inh: 3; MBNL1 CUG block: -2%; RORgamma inh: -15%; VP16 counter: 3%

How did O=C(N/N=C\c1ccc(Br)o1)C1COc2ccccc2O1 (configuration not stated) do in these assays?
CtBP-E1A blk: -6; CBFb RUNX1 block: inconclusive; Six1-Eya2 inh: -29; MBNL1 CUG block: 20%; RORgamma inh: -45%; VP16 counter: -13%

Results for COc1ccc(NC(=S)Nc2ccc(C)c(S(=O)(=O)N3CCCCC3)c2)cc1 ?
CBFb RUNX1 block: 1%; RORgamma inh: inconclusive; VP16 counter: inconclusive

How did CCOc1cc2nc(-c3ccc(OC)c(OC)c3)nc(NCCCN3CCOCC3)c2cc1OC do in these assays?
CtBP-E1A blk: -88*; CBFb RUNX1 block: -14%; Six1-Eya2 inh: -91*; MBNL1 CUG block: -15%; RORgamma inh: inconclusive; VP16 counter: -18%

How did Cc1ccccc1-c1nc(CN(Cc2c(C)nn(C)c2C)C2CC2)c(C)o1 do in these assays?
CtBP-E1A blk: -19; CBFb RUNX1 block: -2%; Six1-Eya2 inh: -8; MBNL1 CUG block: -18%; RORgamma inh: 5.6µM*; VP16 counter: 13µM*

What do the screens show for `Cc1cc(C(=O)CN2CCC(C)CC2)c(C)n1-c1ccc(F)cc1`?
CtBP-E1A blk: -7; CBFb RUNX1 block: 4%; Six1-Eya2 inh: -3; MBNL1 CUG block: -6%; RORgamma inh: 10µM*; VP16 counter: inconclusive

How did C=CCc1ccccc1Oc1cc(OC)nc(N)n1 do in these assays?
CtBP-E1A blk: -1; Six1-Eya2 inh: -4

Results for O=S(=O)(NCc1nc2ccccc2[nH]1)c1ccccc1 ?
CtBP-E1A blk: 2; Six1-Eya2 inh: -2; MBNL1 CUG block: -5%; RORgamma inh: 0%; VP16 counter: 11%

What do the screens show for `COc1cccc(/C=N/NC(=O)CNC(=O)c2cccs2)c1O`?
CtBP-E1A blk: -89*; CBFb RUNX1 block: 22%; Six1-Eya2 inh: -85*; MBNL1 CUG block: 10%; RORgamma inh: 3.2µM*; VP16 counter: 11µM*

What do the screens show for `C#CC[N+](C)(C)CCCCCCCCCCCC`?
CtBP-E1A blk: 6; CBFb RUNX1 block: 0%; Six1-Eya2 inh: 8; MBNL1 CUG block: -13%; RORgamma inh: inconclusive; VP16 counter: 11µM*
